This is a sample that favours compounds with a hit; in the whole collection about 3.3% have one here.
USP1-UAF1 inh: USP1/UAF1 (human) deubiquitinase inhibition; O94782; actives 0.23% (n = 390,000); Potency, µM (series often up to 57.1 µM), usual class: inhibitors; recombinant USP1/UAF1, Ub-Rhodamine cleavage fluorescence; AID 743255; also: nearly all actives have a fitted effect of over 60% in size
Target sequence (O94782 whole entry, looked up): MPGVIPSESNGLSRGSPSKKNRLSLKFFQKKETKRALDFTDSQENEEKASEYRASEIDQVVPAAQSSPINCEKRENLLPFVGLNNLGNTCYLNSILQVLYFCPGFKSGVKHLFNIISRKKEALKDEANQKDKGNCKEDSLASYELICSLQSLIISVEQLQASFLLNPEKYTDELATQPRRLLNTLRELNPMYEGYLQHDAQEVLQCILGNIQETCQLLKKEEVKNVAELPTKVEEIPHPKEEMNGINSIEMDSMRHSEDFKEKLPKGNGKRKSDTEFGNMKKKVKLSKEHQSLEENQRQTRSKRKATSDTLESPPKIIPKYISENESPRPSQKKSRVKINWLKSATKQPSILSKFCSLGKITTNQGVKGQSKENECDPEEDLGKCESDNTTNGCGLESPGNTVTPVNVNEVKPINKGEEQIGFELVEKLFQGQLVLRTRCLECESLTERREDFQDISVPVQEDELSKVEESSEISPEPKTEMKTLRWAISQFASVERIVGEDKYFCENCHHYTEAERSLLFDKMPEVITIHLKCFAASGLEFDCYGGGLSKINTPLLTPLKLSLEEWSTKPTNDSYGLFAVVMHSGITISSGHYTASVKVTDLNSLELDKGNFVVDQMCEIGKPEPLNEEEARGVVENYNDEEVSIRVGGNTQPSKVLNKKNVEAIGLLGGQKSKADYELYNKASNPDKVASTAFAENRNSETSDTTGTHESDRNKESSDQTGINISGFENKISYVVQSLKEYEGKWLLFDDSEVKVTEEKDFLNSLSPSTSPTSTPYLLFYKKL
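1 nM enzyme complex + cpd, 15 min RT; start with Ub-Rho 150nM final; kinetic fluorescence ex 480/em 540, 6 reads q60 s. Buffer 50mM HEPES pH 7.8, 0.5mM EDTA, 0.1 mg/ml BSA, 1mM TCEP, 0.01% Tween-20.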
PI5P4Ka inh: PI5P4K alpha (human) kinase inhibition; P48426; PI5P4Kalpha enzyme, ADP-Glo luminescence, 60 min; stronger effect = lower value; max response, %; actives 1.2% (n = 330,000); AID 652105; active = max response of -50% or lower; inconclusive = between -30% and -50%; inactive = -30% or higher; also: value at the top dose of about 77 µM
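qHTS, 1536-well: enzyme/substrate mix, compound by pin tool, 5 microM ATP final; RT 60 min; ADP-Glo reagents 1 (45 min) then 2 (30 min); luminescence.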
USP2a block: USP2a (human) protease inhibition. USP2 core, Ub-CHOP2 coupled fluorogenic reporter, 485/531. Potency, µM (titrated, usually from 38.3 µM), most hits filed as inhibitors. actives 0.01% (n = 330,000)
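Deubiquitinase activity read as fluorescence (485/531 nm) after Ub-CHOP2 cleavage activates the enterokinase reporter on its substrate; USP2 core 10nM, Ub-CHOP2 and substrate 25nM each, 30min compound preincubation then 60min RT; data normalized to NEM, curves fitted.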
PLK1 PBD block: inhibitors of human PLK1 polo-box domain binding. actives 2.8% (n = 360,000). AID 720504. Potency, µM, most hits filed as inhibitors. Plk1 PBD binding of FITC phosphopeptide, fluorescence polarization; also: series mostly up to about 57 µM; nearly all actives have a fitted effect of over 65% in size
WRN helicase inh: blocks human WRN helicase. Q14191. WRN helicase unwinding, fluorescent forked duplex, kinetic. Potency, µM (top dose mostly 114 µM), hits mostly inhibitors. actives 0.46% (n = 360,000). AID 651768; also: nearly all actives have a fitted effect of over 55% in size
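Primary qHTS, 1536-well format. 20 nM WRN + compound, 15 min RT; start with 100 nM forked fluorophore/quencher duplex, 2 mM ATP (final); kinetic read ex 525/em 598 nm.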
Hits are given with their value; – = inactive; ? = inconclusive; · = no result shown; [ ] = dose if it differs, or a comment. Unless noted, calls follow the shape of the dose curve; as a rule, active = well fitted curve in the direction sought with a large enough effect; inconclusive = small, poorly fitted or top-dose-only effect, or another doubt; inactive = no such curve, though single readings can be large; an effect the other way counts as inactive or inconclusive.

SMILES	USP1-UAF1 inh	PI5P4Ka inh	USP2a block	PLK1 PBD block	WRN helicase inh
O=C(Nc1ccc2c(c1)N(C1CCCC1)C(=O)c1ccccc1S2)c1cccc(F)c1	–	·	·	·	·
C=CCOc1ccccc1C1C2=C(CC(C)(C)CC2=O)Nc2c1c(=O)n(C)c(=O)n2C (stereo not given)	–	–	–	–	–
CCc1nn(CC(=O)N(CC)Cc2ccccc2)c(=O)c2cc3occc3n12	–	·	·	·	·
COc1ccc(NC(=O)CSc2c3c(nc4ccc(Cl)cc24)CCCC3)cc1Cl	–	·	·	·	·
NCCCC[C@H]1NC(=O)[C@H](CCC(=O)O)NC(=O)c2cc([N+](=O)[O-])cc(I)c2OCC[C@@H](C(N)=O)NC1=O	?	?	–	7.52µM	10µM
Cc1ccc([C@H]2C(C(=O)O)=CC[C@@H](c3cccc(Cl)c3)N2S(=O)(=O)c2ccc(C)cc2)cc1	–	–	·	?	–
O=S(=O)(/C=C/C=C/S(=O)(=O)c1ccccc1)c1ccccc1	–	–	·	2.7µM	?
NC(=O)c1ccsc1NC(=O)c1cccs1	–	–	·	–	–
Cc1ccc(-n2cnc3cc(NCc4cccs4)ccc32)cc1	–	·	–	–	–
CCc1cccc(-n2c(=O)c3cccnc3n2CC(=O)Nc2c(C)cc(C)cc2C)c1	–	·	·	·	·
CC(=O)CSc1ncnc2sc3c(c12)CCC(C)C3 (stereo not given)	–	–	–	24µM	–
COc1ccc(S(=O)(=O)N(Cc2cccnc2)Cc2cc3ccccc3[nH]c2=O)cc1	–	–	–	27µM	–
S=C(Nc1ccccc1)N1N=C(c2cccs2)CC1c1cccs1 (stereo not given)	–	–	–	12µM	–
CC(=O)OCCn1c(C)[n+](CCOC(C)=O)c2cc(Cl)c(Cl)cc21	–	–	–	–	–
O=C(/C=C/c1ccc(Br)o1)OCc1nc2ccsc2c(=O)[nH]1	?	-67	–	?	14µM
O=C(N/N=C/c1ccc([N+](=O)[O-])o1)c1cn(-c2ccccc2)nc1-c1ccc(Cl)cc1	–	–	–	–	–
COc1ccc(-c2csc(Nc3ccc(S(N)(=O)=O)cc3)n2)cc1OC	–	–	–	8.4µM	–
COCC(=O)Oc1c(Sc2ccccc2[N+](=O)[O-])c(C)nn1C(C)(C)C	–	?	–	11.9µM	–
CCN(CC)S(=O)(=O)c1ccc(O)c(NC(=O)c2cc(-c3cc(OC)c(OC)c(OC)c3)nc3ccccc23)c1	–	–	–	19µM	–
CCOCCCn1c(SCC(=O)Nc2ccccc2CC)nc2ccccc2c1=O	–	·	·	·	·
COc1ccccc1N1CCN(S(=O)(=O)c2ccc(-c3ccno3)cc2OC)CC1	–	·	·	·	·
COc1cc(/C=C2\SC(=O)N(CC(=O)Nc3ccc(C)cc3)C2=O)cc(Cl)c1OCC(=O)O	–	–	–	15µM	50µM
Cc1ccc([N+](=O)[O-])cc1Nc1nc(N2CCCC2)nc(N2CCCC2)n1	–	–	–	19µM	–
COCCCN=C(c1ccco1)n1c(=S)nc(-c2ccco2)n(CCCOC)c1=S	–	·	–	19µM	–
CC(C)CCNC(=O)CN1C(=O)c2cccnc2Oc2ccccc21	–	·	·	·	·
SMILES	USP1-UAF1 inh	PI5P4Ka inh	USP2a block	PLK1 PBD block	WRN helicase inh
Cc1cccc(CS(=O)(=O)Cc2ccc(C(=O)NCCc3ccccc3)o2)c1	–	–	–	26.7µM	–
COC(=O)CCCC1=CC2=CC(=O)C(C)(OC(=O)c3cccs3)C(=O)C2=CN1c1ccc(OC)cc1 (stereo not given)	–	–	–	–	–
S=C(NCc1ccncc1)Nc1ccc(Br)cc1Cl	–	–	–	–	–
O=S1(=O)c2ccccc2N(Cc2ccccc2)c2ccccc21	–	·	·	·	·
O=C(Nc1nc(-c2ccccn2)cs1)c1ccc(S(=O)(=O)N2CCCCC2)cc1	·	·	–	·	·
COc1ccccc1NC(=O)NCc1ccccc1F	–	–	–	34µM	–
O=C(c1ccco1)c1coc2c1cc(O)c1ccccc12	?	–	–	29.9µM	–
CCC(C)Oc1ccc(/C=C/c2[nH]c(=O)[nH]c(=O)c2[N+](=O)[O-])cc1OC (stereo not given)	–	-58.2	–	–	–
CCOC(=O)c1ccc(NC(=O)CSc2nc3sc(C(=O)O)c(C)c3c(=O)[nH]2)cc1	–	-80.7	–	–	–
CC(=O)c1sc2nc(SCC(=O)NCCc3ccccc3)[nH]c(=O)c2c1C	–	–	–	–	–
CC1SC(c2ccc(Cl)cc2Cl)NC1=O (stereo not given)	–	–	–	–	–
O=S(=O)([N-]c1nc2ccccc2nc1-[n+]1ccc(-c2ccncc2)cc1)c1ccccc1	?	–	–	17µM	–
CCCOc1ccc(/C=C2/C(=O)ON=C2C)cc1OCC	–	–	–	1.7µM	–
O=C(Cn1nnc(-c2cccc(C(F)(F)F)c2)n1)NCc1ccc(F)cc1	–	·	·	·	·
Cc1cccc(NC(=O)C(c2ccccc2)N2Cc3ccccc3C2=O)c1C (stereo not given)	–	·	·	·	·
Cc1cc(NS(=O)(=O)c2ccc(Nc3nc(-c4sc(N)nc4C)cs3)cc2)no1	–	–	–	29.9µM	25.1µM
COc1ccccc1NC(=O)CSc1nncn2c1cc1sccc12	–	·	·	·	·
COc1cc(/C=C2/SC(=S)N(Cc3ccccc3)C2=O)ccc1O	–	–	–	–	8.9µM
O=C(O)C1CN(c2nc(Cl)ccc2[N+](=O)[O-])C1	–	–	–	–	–
O=C(NCCn1ccc2ccccc21)c1ccc(Cl)cc1	–	·	·	·	·
O=C(Oc1c(Br)cc(C(=S)N2CCOCC2)cc1Br)c1ccc(Cl)cc1	–	–	–	6.7µM	–
O=C(O)c1ccc(COc2ccccc2/C=C2/NC(=O)N(c3cccc(Cl)c3)C2=O)cc1	–	-50	–	–	?
O=C1CSc2cc(Cl)ccc2N1	–	–	·	11µM	–
Cc1ccc(C)c(N(CC(N)=O)S(C)(=O)=O)c1	–	–	–	26.7µM	–
c1ccc(-c2cnc(SCCN3CCOCC3)n2CC2CCCO2)cc1 (stereo not given)	–	–	–	–	–
SMILES	USP1-UAF1 inh	PI5P4Ka inh	USP2a block	PLK1 PBD block	WRN helicase inh
CCOc1ccc(CCNC(=O)c2cc3c(-c4ccccc4F)nn(C)c3s2)cc1OCC	–	·	·	·	·
Cc1nc2cc(NCc3ccccc3O)ccc2n1Cc1ccccc1	–	–	–	3.4µM	–
CCN(C(=O)Cn1c(=O)n(-c2ccccc2)c(=O)c2ccc(C(=O)NCc3ccc4c(c3)OCO4)cc21)c1cccc(C)c1	–	·	·	·	·
Cc1cc(C)cc(NC(=O)C(=O)NCC(c2cccnc2)N2CCc3ccccc3C2)c1 (stereo not given)	–	·	·	·	·
CCOc1cc(C2c3c(-c4cc(C)ccc4O)n[nH]c3C(=O)N2CCCOC(C)C)ccc1O (stereo not given)	–	·	·	·	·
CCCn1c2ccccc2c2cnn(CC(=O)N(Cc3ccccc3)C(C)C)c(=O)c21	–	·	·	·	·
CCN=c1scc(-c2ccc3c(c2)NC(=O)CO3)n1N=C1CCCC1	–	–	–	–	–
O=C(NCCc1ccccc1)c1ccc2c(=O)[nH]c3c(C(=O)NCC4CCCO4)sc(=S)n3c2c1 (stereo not given)	–	–	–	29.9µM	–
COc1ccc(CCNC(=O)CCc2c(C)nc3c(-c4ccc(F)cc4)c(C)nn3c2C)cc1OC	–	·	·	·	·

Screening results deposited in PubChem by National Center for Advancing Translational Sciences (NCATS).
